A selection: hits, their analogues and other compounds. The true share with any hit is near 3.3%.
HTT aggregate = reduces HttQ103-GFP aggregates in PC12 cells; PC12 HttQ103-GFP aggregates, Acumen cytometry, 40 h; Potency, µM (doses to about 46.1 µM), most hits filed as inhibitors; 220,000 tested, 1.1% active; further: nearly all actives have a fitted effect of over 60% in size
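Read-out: GFP aggregate count by laser scanning cytometer (488 nm excitation, 500-530 nm emission, 1–25 µm objects >6 SD above background). Cells: PC12, inducible HTTex1-Q103-GFP, 100 nM tebufenozide; compounds titrated.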
NPSR antagonist = neuropeptide S receptor (human) antagonism, cAMP | Q6W5P4 | CHO-NPSR cells, cAMP TR-FRET, antagonist mode | Potency, µM (doses to about 38.3 µM), hits mostly inhibitors | 220,000 tested, 1% active | AID 1461; further: nearly all actives have a fitted effect of over 50% in size
Target sequence (Q6W5P4 whole entry, looked up): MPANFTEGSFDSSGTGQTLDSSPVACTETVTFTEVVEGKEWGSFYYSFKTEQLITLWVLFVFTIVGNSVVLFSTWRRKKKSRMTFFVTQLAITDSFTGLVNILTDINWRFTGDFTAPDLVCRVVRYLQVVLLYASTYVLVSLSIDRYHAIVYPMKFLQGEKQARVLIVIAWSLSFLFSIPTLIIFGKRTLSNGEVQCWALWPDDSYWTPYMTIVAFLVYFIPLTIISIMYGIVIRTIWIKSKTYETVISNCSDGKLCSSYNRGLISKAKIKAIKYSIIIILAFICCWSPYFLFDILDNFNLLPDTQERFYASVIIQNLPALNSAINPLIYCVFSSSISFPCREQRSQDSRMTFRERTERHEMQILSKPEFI
IMPase inh = membrane-permeable compound that blocks inositol monophosphatase; P97697; CHO-M1 cells, IP1 accumulation, HTRF TR-FRET ratio; inhibition (IP1 accumulation), % at 46.1 µM; 120,000 tested, under 10 active; active means well fitted curve in the direction sought with a large enough effect in the signal ratio, not every such curve was filed as active; inconclusive means small, poorly fitted or top-dose-only effect, or a change in a side signal; inactive means no such curve, though single readings can be large or run the other way; the % refers to the signal ratio;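 further: cells stimulated with carbachol in lithium chloride buffer; higher means more IMPase inhibition seen as more IP1 and lower FRET ratio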
Target sequence (P97697 whole entry, looked up): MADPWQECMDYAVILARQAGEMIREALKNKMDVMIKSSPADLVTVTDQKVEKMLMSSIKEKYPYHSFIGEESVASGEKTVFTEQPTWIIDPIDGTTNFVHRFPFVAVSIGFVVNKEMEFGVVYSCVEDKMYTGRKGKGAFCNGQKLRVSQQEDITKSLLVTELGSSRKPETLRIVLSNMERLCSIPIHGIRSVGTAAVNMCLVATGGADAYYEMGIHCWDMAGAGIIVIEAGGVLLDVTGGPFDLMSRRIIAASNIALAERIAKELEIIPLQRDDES
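CHO-M1 cells (CHO stably expressing M1 receptor), compound up to 46 uM final, stimulated with carbachol (50 uM as added) in buffer with 50mM LiCl, pH 7.4, 30 min at 37C. Cytosolic IP1 read by TR-FRET; AC50 from Hill fits.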
HTT cytoprotect = protects HTT-Q103 PC12 cells, measured by ATP; PC12 HTT-Q103 induced, cytoprotection, ATP luminescence, 40 h; Potency, µM (series often up to 56.4 µM), usual class: activators; AID 1471; 230,000 tested, 0.14% active; further: nearly all actives have a fitted effect of over 45% in size
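Huntington model: PC12 line, ecdysone-inducible HTTQ103 exon1–GFP, tebufenozide 100 nM. Test articles in a dose series. Endpoint luminescence from cellular ATP.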
12-hLO inh = 12-hLO (ALOX12) enzyme inhibition; P18054; purified 12-hLO, xylenol orange hydroperoxide absorbance; Potency, µM (top dose mostly 57.1 µM), usual class: inhibitors; 150,000 tested, 0.12% active; AID 1452; further: nearly all actives have a fitted effect of over 55% in size
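Purified human 12hLO (150 nM), preincubated 15 min with compound, then 40 uM arachidonic acid for 30 min, room temperature, Hepes pH 7.0 with 0.01% Triton X-100. Hydroperoxide detected by ferrous iron/xylenol orange; 573/405 nm absorbance ratio gives reaction progress.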
PNC inhibitor = inhibitors of perinucleolar compartment assembly. PC3M PTB-GFP, PNC prevalence imaging, 16 h; active compounds read low. 140,000 tested, 3.1% active. activity change (PNC), negative = inhibition, % at 10 µM. AID 2417;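 active means readout at or below -70, meaning at least 70% loss of cells showing the perinucleolar compartment, a nuclear body marking cancer cells; inconclusive means readout between -30 and a set limit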
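PC3M cells stably expressing PTB-GFP, 750–1000 cells/well, treated 16 h at 37 °C with compound (23 nl of library stock), in duplicate. After paraformaldehyde fixation and Hoechst stain, imaged at 20x; PNC prevalence scored by image analysis.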
Numbers stand for hits; . = inactive; ? = inconclusive; / = no result given; [ ] = remark or other dose. Unless noted, the call rests on the fitted dose curve; in most records, active means well fitted curve in the direction sought with a large enough effect; inconclusive means small, poorly fitted or top-dose-only effect, or another doubt; inactive means no such curve, though single readings can be large; an effect the other way counts as inactive or inconclusive.

SMILES	HTT aggregate	NPSR antagonist	IMPase inh	HTT cytoprotect	12-hLO inh	PNC inhibitor
COCCn1c(=O)c(-c2ccc(Cl)cc2)nc2cnc(OC)nc21	/	/	/	.	.	/
COc1ccc(N(CC(=O)NC2CCCCC2)C(=O)CNC(=O)c2ccco2)cc1OC	.	.	.	.[10 µM]	.	-100.0
COc1ccc2c(c1)C(=O)[C@@H](OC(=O)NS(=O)(=O)c1ccc(C)cc1)[C@H](c1ccc(OC)c(Br)c1)O2	/	/	/	.	/	/
CCOC(=O)NNC(=O)NCCCCCCNC(=O)NNC(=O)OCC	.[9.22 µM]	.	/	.[10 µM]	/	/
COc1cc(Cl)c(C)cc1NC(=O)CSc1ccccc1	.	.	/	.[10 µM]	.	-125
CC(C)c1ccc2c(c1)[C@H]1OCC[C@H]1[C@@H](c1cccs1)N2	.	.	/	/	.	-109
COc1ccc2cc3cc(C(=O)Nc4cc(OC)c(OC)c(OC)c4)oc3nc2c1	.	.	.	.	.	-105
Cc1cc(C)c2cc(C#N)c(NCCCNC(=O)CCC(=O)O)nc2c1	.	.	.	.[10 µM]	.	-87
O=S(=O)(c1cccc2c(Cl)cccc12)N1CCCNCC1	/	.	.	.	.	/
CC(C)CC(=O)N/C(N)=N/c1nc2ccccc2o1	.[9.22 µM]	.	/	.[10 µM]	/	/
CN(CCc1ccccn1)C(=O)CCC1CCCN(C(=O)c2ccc3c(c2)OCCO3)C1 (stereo not drawn)	.	.	/	.	/	/
Oc1ccc2ccccc2c1/C=N/Nc1nnc(-c2ncc[nH]2)c2ccccc12	0.79µM	.	.	.[10 µM]	.	.
COCCCn1c(SCc2nnc(-c3ccc(OC)c(OC)c3)o2)nc2ccccc2c1=O	.	.	.	.[10 µM]	.	-100
COc1ccccc1OCCNC(=O)c1cc(SC)ccc1Cl	.	.	/	.[10 µM]	.	-113
N=c1n(-c2ccccc2)c(O)cc(=O)n1-c1ccccc1	.	.	.	.	.	.
COc1ccc(O)c(/C=N/NC(=S)Nc2cccnc2)c1	13µM	.	/	.	/	/
CCCCN1CCc2c([nH]c3c(C)cccc23)C1=O	.	.	.	.	.	-87
CCOC(=O)c1ccc(/C=C2/C=C(c3ccccc3)N(c3ccc(Cl)c(C(=O)O)c3)C2=O)cc1	.	12.6µM	/	/	.	.
O=C(O)C1CCCN(S(=O)(=O)c2cccs2)C1 (stereo not drawn)	.	.	.	.[10 µM]	.	-100
Cc1ccc(C)c(N2CCN(C(=O)c3ccccc3Br)CC2)c1	.	.	.	.[10 µM]	.	-80.1
CC(=O)NCCNc1nc(-c2cccnc2)nc2ccccc12	/	/	/	.	/	/
O=C(Nc1nnc(-c2ccccc2)o1)c1cc(Cl)sc1Cl	.	.	/	.[10 µM]	.	.
CCCN(CCC)S(=O)(=O)c1ccc(C(=O)Nc2nnc(-c3cc(OC)cc(OC)c3)o2)cc1	6.31µM	.	.	.[10 µM]	.	?
CCOC(=O)c1cc2ccccc2n1CCN(CC)CC	.	.	.	.	.	.
COc1ccccc1NC(=O)CN1C(=O)c2cccc3cccc1c23	/	/	.	/	/	/
SMILES	HTT aggregate	NPSR antagonist	IMPase inh	HTT cytoprotect	12-hLO inh	PNC inhibitor
CC(=O)N1CC(O)CC1C(=O)O (stereo not drawn)	.	/	/	.	/	/
COc1ccccc1OCCn1cc(C#N)c2ccccc21	.	.	.	.[10 µM]	.	-118.9
C=CCNc1ncnc2sc(SC)nc12	.[9.22 µM]	.	/	.[10 µM]	/	/
Cc1ccc(NC(=O)CNC(=O)c2cccs2)cc1S(=O)(=O)Nc1ccc(Cl)cc1	.	.	/	.[10 µM]	.	-112.8
CCOC(=O)c1c(C)[nH]c(C)c1C(=O)CN1C(=O)NC(CC(C)C)C1=O (stereo not drawn)	?	.	.	.[10 µM]	.	-94.3
COc1ccc(-c2nc3cnc(OC)nc3n(C3CC3)c2=O)cc1	/	/	/	.	.	/
Cc1nc2ccccn2c(=O)c1CCN1CCC(C(=O)c2ccc(F)cc2)CC1	.	.	.	.	.	.
CC(=O)N1CCN(c2ccc(Oc3ncnc4sccc34)cc2)CC1	18µM	.	.	.[10 µM]	.	.
O=C(O)CNC(=O)c1ccccc1I	.	/	/	.	/	/
CS(=O)(=O)N(CC(=O)NCCSc1ccccc1)c1cc(C(F)(F)F)ccc1Cl	/	/	.	/	/	/
COc1cccc(-c2cc(NCc3ccccc3)ncn2)c1	/	/	/	.	/	/
O=C1CN(S(=O)(=O)c2ccc(F)cc2)CC(=O)N1CCc1ccccc1	.	.	.	.	.	-100
Cc1cc(C)cc(Oc2nc(-c3ccccc3)cc(C)c2S(C)(=O)=O)c1	.	?	.	.	.	-112
CCn1c(CNc2ccc(F)cc2)nnc1SCC(=O)OC1CCCCC1	.	.	.	.	.	-113.7
O=C(c1cc(C(F)(F)F)cc(C(F)(F)F)c1)N1CCC2(CCN(Cc3ccncc3)CC2)CC1	/	/	/	?	.	/
O=C1c2cccc3c([N+](=O)[O-])ccc(c23)C(=O)N1c1ccccn1	.	?	?	.	.	-105
CC(=O)c1ccc(-n2nnnc2SCC(=O)N2CCc3ccccc3C2)cc1	.	.	.	.[1.9 µM]	.	-82
COC(=O)c1c(NC(=O)CCCOc2cccc(C)c2)sc2c1C(C(=O)OC)CC2 (stereo not drawn)	/	/	.	/	/	/
O=C(COc1ccc(-c2nnco2)cc1)N1CCN(S(=O)(=O)c2ccccc2)CC1	.[9.22 µM]	.	.	.	.	-81
CCOc1ccc(S(=O)(=O)N2CCN(C(=S)NC3CC3)CC2)cc1	.[9.22 µM]	.	/	.[10 µM]	/	/
CCOc1ccc(CN(C(=O)c2cc3ccccc3oc2=O)C2CC2)cc1	.	.	.	.[10 µM]	.	-100
Cc1ccccc1-n1cnc2cc(NCc3cccs3)ccc21	.	.	.	.	.	.
COC(=O)C1(C(=O)OC)CC2=CC(CC2=O)Cc2ccccc2[C@@H]1C[N+](=O)[O-] (stereo partly drawn)	/	/	/	.	/	/
COc1ccc(-c2nc(-c3ccccn3)ncc2S(C)(=O)=O)cc1	.	.	/	.[10 µM]	/	/
Cc1cc(-n2c(C)cc(C(=O)CSc3ncnc4ccccc34)c2C)no1	1.78µM	.	.	.	.	.
SMILES	HTT aggregate	NPSR antagonist	IMPase inh	HTT cytoprotect	12-hLO inh	PNC inhibitor
NC(=O)C1CC2(NC(=O)NC2=O)c2cc(F)ccc2O1 (stereo not drawn)	.	/	/	.	/	/
Cc1ccc(S(=O)(=O)CC(N)=O)cc1	.	.	.	.	.	.
Cc1ccc2c(Cl)c(C(=O)Nc3ccc4c(c3)OCO4)sc2c1	.	6.3µM	/	/	.	?
CCOc1ccc(Cl)cc1S(=O)(=O)n1cnc2ccccc21	.	.	.	.	.	?
COc1ccc(NC(=O)CSc2nc3ccccc3c3nc4ccccc4n23)cc1	.	.	/	.[10 µM]	.	.
COc1ccccc1NC(=O)c1cnc(Nc2ccccc2OC)c2ccccc12	.	.	/	.[10 µM]	.	-86

Source: PubChem
